# Substitutions are numbered along the chain they refer to.
# Columns and labels:
# Test in all cases: protein-binding microarray (PBM); PBM: ~300 nM protein, 6 mM HEPES pH 7.8, 80 mM KCl, 0.5 mM EDTA, 0.5 mM EGTA, 6% glycerol, 35 ng/ul poly-dIdC, 1% milk, 1 h, room temperature; Ap Aiptasia and Nv Nematostella (sea anemones) / Co Capsaspora / Aq Amphimedon (sponge) / Dm Drosophila / Hu human; RHD is the Rel homology domain; high values mean tight binding
# Settings in all cases: dsDNA, one strand shown
# [1] = biological target: T1, GST-Ap-NF-kB RHD (Exaiptasia pallida (Aiptasia), UniProt A0A913YAJ5 2-422)
# T1 sequence: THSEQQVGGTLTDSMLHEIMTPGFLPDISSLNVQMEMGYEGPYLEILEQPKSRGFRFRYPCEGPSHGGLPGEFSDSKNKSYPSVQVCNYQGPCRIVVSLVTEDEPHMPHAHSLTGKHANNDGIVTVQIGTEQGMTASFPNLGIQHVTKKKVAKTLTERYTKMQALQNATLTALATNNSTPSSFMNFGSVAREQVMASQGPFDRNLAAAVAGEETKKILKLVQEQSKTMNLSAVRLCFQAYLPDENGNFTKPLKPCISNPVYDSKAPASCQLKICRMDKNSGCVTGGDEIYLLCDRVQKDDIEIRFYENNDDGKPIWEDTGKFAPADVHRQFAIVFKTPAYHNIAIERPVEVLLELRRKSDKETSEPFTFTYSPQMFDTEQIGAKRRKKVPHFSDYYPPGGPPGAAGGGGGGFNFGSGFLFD
# [2] = biological target: T2, GST-Nv-NF-kB (Cys allele) (Nematostella vectensis, UniProt E5G601 2-411)
# T2 sequence: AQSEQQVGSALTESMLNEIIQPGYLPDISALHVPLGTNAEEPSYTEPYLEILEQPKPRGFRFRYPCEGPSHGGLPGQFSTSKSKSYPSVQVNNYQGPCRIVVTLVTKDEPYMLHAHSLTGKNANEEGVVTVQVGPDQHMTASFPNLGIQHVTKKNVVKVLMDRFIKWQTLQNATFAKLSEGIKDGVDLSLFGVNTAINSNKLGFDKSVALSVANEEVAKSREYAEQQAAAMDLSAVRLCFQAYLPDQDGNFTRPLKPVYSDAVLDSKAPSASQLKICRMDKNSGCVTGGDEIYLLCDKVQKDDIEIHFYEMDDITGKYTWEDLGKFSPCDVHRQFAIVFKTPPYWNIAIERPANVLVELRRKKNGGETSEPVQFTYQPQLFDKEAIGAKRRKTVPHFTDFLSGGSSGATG
# [3] = biological target: T3, GST-Nv-NF-kB (Ser allele) (Nematostella vectensis, UniProt A7UNT2 2-411)
# T3 sequence: T2 sequence with Q21R, C66S, S207N, E215Q, V217A, E225K, A268E, D399E
# [4] = biological target: T4, GST-Co-NF-kB (Capsaspora owczarzaki, UniProt F1ARL5 200-546)
# T4 sequence: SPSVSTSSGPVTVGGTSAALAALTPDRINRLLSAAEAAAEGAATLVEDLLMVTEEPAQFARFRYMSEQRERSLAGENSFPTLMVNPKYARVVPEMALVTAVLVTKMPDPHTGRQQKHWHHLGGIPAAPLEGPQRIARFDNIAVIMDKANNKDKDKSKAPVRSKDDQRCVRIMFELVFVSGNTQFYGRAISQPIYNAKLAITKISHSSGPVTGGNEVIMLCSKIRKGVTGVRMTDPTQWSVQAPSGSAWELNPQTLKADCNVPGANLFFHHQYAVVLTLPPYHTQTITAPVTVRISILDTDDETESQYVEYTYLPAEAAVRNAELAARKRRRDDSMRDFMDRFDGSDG
# [5] = biological target: T5, GST-Dm-Relish (Drosophila melanogaster, UniProt Q94527 99-473)
# T5 sequence: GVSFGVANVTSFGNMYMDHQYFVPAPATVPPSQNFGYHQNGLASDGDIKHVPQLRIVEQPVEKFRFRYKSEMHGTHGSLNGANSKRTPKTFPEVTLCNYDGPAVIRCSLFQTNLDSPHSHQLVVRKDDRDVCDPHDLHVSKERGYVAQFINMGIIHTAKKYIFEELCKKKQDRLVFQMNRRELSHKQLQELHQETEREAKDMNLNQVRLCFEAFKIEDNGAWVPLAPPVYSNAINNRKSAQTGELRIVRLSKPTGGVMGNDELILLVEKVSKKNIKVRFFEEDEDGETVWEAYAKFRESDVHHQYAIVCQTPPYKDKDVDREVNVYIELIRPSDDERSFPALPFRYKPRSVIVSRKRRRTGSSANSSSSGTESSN
# [6] = biological target: T6, GST-Aq-NF-kB (Amphimedon queenslandica, UniProt A9Y5G7 2-389)
# T6 sequence: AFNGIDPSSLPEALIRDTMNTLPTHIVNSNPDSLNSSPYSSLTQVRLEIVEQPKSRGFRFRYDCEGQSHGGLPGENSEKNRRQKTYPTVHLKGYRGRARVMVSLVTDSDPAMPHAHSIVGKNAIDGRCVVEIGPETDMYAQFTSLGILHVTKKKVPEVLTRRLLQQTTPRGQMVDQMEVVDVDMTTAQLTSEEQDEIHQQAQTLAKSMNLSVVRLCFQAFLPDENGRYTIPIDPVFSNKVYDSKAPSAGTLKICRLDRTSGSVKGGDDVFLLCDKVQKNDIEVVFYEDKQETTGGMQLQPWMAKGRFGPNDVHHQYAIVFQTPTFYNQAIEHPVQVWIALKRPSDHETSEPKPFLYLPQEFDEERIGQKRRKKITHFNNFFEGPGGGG
# [7] = biological target: GST-Hu-p50 (Homo sapiens, UniProt P19838 7-356)
# Chain of GST-Hu-p50 (P19838 7-356): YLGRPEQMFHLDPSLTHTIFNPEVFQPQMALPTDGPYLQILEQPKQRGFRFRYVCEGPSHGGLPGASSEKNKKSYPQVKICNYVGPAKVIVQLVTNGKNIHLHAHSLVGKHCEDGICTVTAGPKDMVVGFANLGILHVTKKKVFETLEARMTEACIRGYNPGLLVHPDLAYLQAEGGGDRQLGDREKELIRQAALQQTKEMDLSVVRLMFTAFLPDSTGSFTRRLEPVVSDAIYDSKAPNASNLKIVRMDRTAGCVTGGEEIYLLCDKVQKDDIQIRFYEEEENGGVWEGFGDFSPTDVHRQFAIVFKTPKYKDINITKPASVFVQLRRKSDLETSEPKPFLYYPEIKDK
Sequence,binding signal [1] [z-score],binding signal [2] [z-score],binding signal [3] [z-score],binding signal [4] [z-score],binding signal [5] [z-score],binding signal [6] [z-score],binding signal [7] [z-score]
CCGATTAACATCAAGGGGAATCCTGATGTTAATCGGGTCTTGATTCGCTTGACGCTGCTG,9.67,11,10,5.17,9.09,7.69,6.99
CCGATTAACATCACGGAACCCCCTGATGTTAATCGGGTCTTGATTCGCTTGACGCTGCTG,7.51,4.89,6.13,2.13,9.21,5.54,5.79
CCGATTAACATCAGGCAATCCCCTGATGTTAATCGGGTCTTGATTCGCTTGACGCTGCTG,7.27,7.19,6.86,1.6,6.78,7.01,5.39
CCGATTAACATCAGGGGGCACCCTGATGTTAATCGGGTCTTGATTCGCTTGACGCTGCTG,5.39,3.36,2.57,2.17,3.84,5.62,3.84
CCGATTAACATCACGGGGATTTATGATGTTAATCGGGTCTTGATTCGCTTGACGCTGCTG,7.32,7.95,8.97,4.67,8.32,5.47,6.63
CCGATTAACATCATTTTGGGGACTGATGTTAATCGGGTCTTGATTCGCTTGACGCTGCTG,2.93,3.66,3.16,1.94,1.4,4.11,3.28
CCGATTAACATCAGGGAAGTCCCTGATGTTAATCGGGTCTTGATTCGCTTGACGCTGCTG,9.31,11.7,9.19,1.97,10.4,10.2,6.58
CCGATTAACATCACAGAATCCCCTGATGTTAATCGGGTCTTGATTCGCTTGACGCTGCTG,8.13,8.87,11.1,3.42,7.58,6.21,6.89
CCGATTAACATCAAAAGTTCCCCTGATGTTAATCGGGTCTTGATTCGCTTGACGCTGCTG,8.35,9.74,10.9,9.64,9.48,7.95,6.5
CCGATTAACATCACGTGATTCCCTGATGTTAATCGGGTCTTGATTCGCTTGACGCTGCTG,2.22,2.38,2.58,1.63,8.61,3.33,1.11
CCGATTAACATCAATAATTCCCCTGATGTTAATCGGGTCTTGATTCGCTTGACGCTGCTG,8.52,10.6,11.8,8.63,7.98,7.59,6.96
CCGATTAACATCACGGGGCCCCCTGATGTTAATCGGGTCTTGATTCGCTTGACGCTGCTG,5.45,3.6,2.68,1.49,3.89,4.31,3.47
CCGATTAACATCAGAACACCCCCTGATGTTAATCGGGTCTTGATTCGCTTGACGCTGCTG,5.58,4.69,4.4,3.33,4.87,5.48,5.09
CCGATTAACATCAGACTTTTCCCTGATGTTAATCGGGTCTTGATTCGCTTGACGCTGCTG,2.88,4.94,5.24,4.28,1.62,4.8,3.13
CCGATTAACATCAGGGGATATTATGATGTTAATCGGGTCTTGATTCGCTTGACGCTGCTG,7.99,7.96,9.17,4.65,6.28,6.34,6.06
CCGATTAACATCAACAAAATCCCTGATGTTAATCGGGTCTTGATTCGCTTGACGCTGCTG,3.4,3.64,3.66,1.89,6.66,3.47,2.65
CCGATTAACATCATATGGGAAAATGATGTTAATCGGGTCTTGATTCGCTTGACGCTGCTG,1.55,3.76,4.82,3.09,1.12,2.17,2.72
CCGATTAACATCAGGGGAGTTCATGATGTTAATCGGGTCTTGATTCGCTTGACGCTGCTG,5.95,4.23,4.73,3.54,3.15,3.96,4.11
CCGATTAACATCAAAGAATCCCCTGATGTTAATCGGGTCTTGATTCGCTTGACGCTGCTG,8.71,9.68,11.8,4.06,9.1,6.89,7.06
CCGATTAACATCAGGGGAATTCATGATGTTAATCGGGTCTTGATTCGCTTGACGCTGCTG,9.45,10.8,10.8,6.94,7.6,7.5,6.83
CCGATTAACATCAGATTTTCCCCTGATGTTAATCGGGTCTTGATTCGCTTGACGCTGCTG,8,8.78,11,9.39,4.94,7.27,6.35
CCGATTAACATCAAATAGTCCCCTGATGTTAATCGGGTCTTGATTCGCTTGACGCTGCTG,7.11,7.06,6.71,4.46,5.51,6.32,5.39
CCGATTAACATCAGAACTCCCCCTGATGTTAATCGGGTCTTGATTCGCTTGACGCTGCTG,7.91,6.48,7.12,6.15,5.58,6.48,7.11
CCGATTAACATCACGAATCCCCCTGATGTTAATCGGGTCTTGATTCGCTTGACGCTGCTG,8.06,6.45,7.96,5.16,6.03,5.26,6.72
CCGATTAACATCAAATATTCCCTTGATGTTAATCGGGTCTTGATTCGCTTGACGCTGCTG,5.14,6.37,6.41,3.47,3.18,5.56,4.16
